Gal4-VP16 FLuc: Gal4-VP16 reporter inhibition counter-screen. Drosophila S2 Gal4-VP16 UAS-luciferase, luminescence, 20 h. Potency, µM (highest dose often 53.6 µM), inactives show at the top dose activity, negative = inhibition, most hits filed as inhibitors. actives 3.5% (n = 310,000). AID 2546;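 note: Gal4-VP16 expression switched on by copper sulfate through the metallothionein promoter; potency is the fitted concentration of half-maximal effect; % is set by controls: 0 for no effect and ±100 for the full control effect; nearly all actives have a fitted effect of over 50% in size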
SW480 rereplic: induces DNA re-replication in SW480 colon adenocarcinoma cells | SW480 DNA re-replication, Hoechst DNA content imaging, 48 h | Potency, µM (top dose mostly 46.1 µM), for the others: top-dose re-replication activation, hits mostly activators | actives 1.8% (n = 340,000); note: potency is the fitted concentration of half-maximal effect; % of control where 0% means no effect; nearly all actives have a fitted effect of over 55% in size
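Per well, 250 cells were exposed to pinned compound for 48 hr. Nuclear DNA was visualised with Hoechst (40 min, 37 C) and total object intensity recorded by fluorescence scanning.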
IL1B secr inh: blocks inflammasome-driven IL-1 beta release. THP-1 LPS/ATP IL-1B secretion, AlphaLISA, 16 h; hits give low values. activity change, % at 57.5 µM. actives 4.7% (n = 360,000); in the data active = activity change below about -50%; inconclusive = mostly about -30% to -49%; note: % is set by controls: 0 for no effect and ±100 for the full control effect
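Secreted IL-1B measured by AlphaLISA bead assay after 16 h compound exposure of THP-1 cells; compounds (final up to 57.5 uM) added 1 h before LPS (250 ng/mL) and ATP (1.25 mM) stimulation; lower signal means less secretion.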
RORg inh: ROR gamma (mouse) transcription inhibition; P51450; Drosophila S2 Gal4-RORgamma UAS-luciferase reporter, 20 h; Potency, µM (titrated, usually from 53.6 µM), for the others: top-dose activity change, negative = inhibition, most hits filed as inhibitors; actives 5.4% (n = 310,000); AID 2551; note: potency is the fitted concentration of half-maximal effect; % is set by controls: 0 for no effect and ±100 for the full control effect; nearly all actives have a fitted effect of over 60% in size
Target sequence (P51450 whole entry, looked up, the tested form may be a part): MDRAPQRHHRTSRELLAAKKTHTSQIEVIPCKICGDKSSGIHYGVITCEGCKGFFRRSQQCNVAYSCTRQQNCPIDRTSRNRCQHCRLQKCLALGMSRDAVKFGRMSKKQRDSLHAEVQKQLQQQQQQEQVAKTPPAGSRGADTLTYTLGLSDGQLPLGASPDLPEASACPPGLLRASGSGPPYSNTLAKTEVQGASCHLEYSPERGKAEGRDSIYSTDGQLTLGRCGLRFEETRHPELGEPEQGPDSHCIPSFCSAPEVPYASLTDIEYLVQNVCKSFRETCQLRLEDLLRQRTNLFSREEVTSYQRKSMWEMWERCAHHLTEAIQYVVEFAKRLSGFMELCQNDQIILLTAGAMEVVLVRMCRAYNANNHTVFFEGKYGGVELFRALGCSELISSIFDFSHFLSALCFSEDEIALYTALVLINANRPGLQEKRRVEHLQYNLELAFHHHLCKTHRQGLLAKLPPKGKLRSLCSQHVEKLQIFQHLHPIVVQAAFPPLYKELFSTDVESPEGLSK
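Luciferase reporter read in Schneider cells carrying Gal4-RORγ (mouse) and UAS-Photinus luciferase; cells given compound 1 h before 700 uM copper sulfate induction, then incubated 20 h at ambient temperature.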
MCF10A rereplic: DNA re-replication induction in MCF 10a cells. MCF 10A DNA re-replication, Hoechst nuclear intensity, 48 h. Potency, µM (titrated, usually from 46.1 µM), for inactives: top-dose activity, positive = re-replication, actives largely listed as activators. actives 2.9% (n = 350,000). AID 624296; note: potency is the fitted concentration of half-maximal effect; % of control where 0% means no effect; nearly all actives have a fitted effect of over 50% in size
An asterisk follows results filed as active; ? = inconclusive; · = not tested or not shown; [ ] = remark or other dose. Hits are enriched below; roughly 11% of the tested compounds scored in any of these assays. Unless noted, calls come from the whole dose curve; as a rule, active = well fitted curve in the direction sought with a large enough effect; inconclusive = small, poorly fitted or top-dose-only effect, or another doubt; inactive = no such curve, though single readings can be large; an effect the other way counts as inactive or inconclusive.

SMILES | Gal4-VP16 FLuc | SW480 rereplic | IL1B secr inh | RORg inh | MCF10A rereplic
CSc1ccc(COC(=O)c2cc([N+](=O)[O-])ccc2N2CCOCC2)cc1 | · | 0.058µM* | -9 | · | ?
Cc1cc(C(=O)Nc2nnc(C3CCCCC3)s2)no1 | 2% | -8% | 23 | 20µM* | -3%
CSc1nc(N)n2nccc2n1 | · | · | 0 | · | ·
CC(C(=O)NC1CCCCC1)N(Cc1ccccc1)C(=O)c1snc(C(N)=O)c1N (configuration not stated) | -12% | ? | -17 | 17% | -5%
CCOC(=O)c1c(NC(=O)CCNCc2ccco2)sc2c1CCC2 | -11% | -36% | -69* | -6% | 7%
Cc1sc(Cc2nc(O)cs2)nc1-c1ccccc1 | -27% | 0% | 65 | 11µM* | 0%
COc1ccc(CN2C(=O)C(CC(=O)NCCCCc3ccccc3)CC(C(=O)N(C)C)=C2C)cc1 (configuration not stated) | · | · | -2 | · | ·
Nc1sccc1C(=O)NCc1ccccc1 | · | · | 7 | · | ·
CCc1ccc2nc3nc(C)cc(C)c3c(N)c2c1 | -27% | 2.9µM* | -104* | -23% | -14%
Cc1cn([C@H]2C[C@H](O)[C@@H](CCC(=O)NCc3ccco3)O2)c(=O)[nH]c1=O | · | -8% | 0 | · | 1%
COc1c(C(=O)Nc2ccc(Cc3ccncc3)cc2)ccc2ccccc12 | ? | ? | -14 | ? | 23µM*
Cc1cc2n(n1)C(c1ccc(N(C)C)cc1)Nc1ccccc1-2 (configuration not stated) | 1% | 21µM* | -12 | -37% | 21µM*
O=C(Nc1ccc2c(c1)OCCO2)c1cc2ccccc2o1 | ? | -10% | -68* | -37% | 1%
COc1ccc(-c2nc(N3CCOCC3)nc3n[nH]c(N)c23)cc1 | -16% | -3% | -70* | -14% | 1%
Cc1cccc(-c2noc(-c3ccc4c(c3)OCO4)n2)c1 | 8% | -2% | 15 | 7% | 1%
CSc1nc2sc3c(c2c(=S)[nH]1)CC(C)(C)OC3 | 11µM* | 2% | 44 | 3.2µM* | -9%
CC1=NN(C(=O)CSCc2ccccc2)C(O)(c2ccc(F)cc2)C1 (configuration not stated) | ? | -7% | -4 | 7.1µM* | -5%
CCOC(=O)c1c(NC(=O)/C=C/C(=O)O)sc(C)c1-c1ccc(C(C)(C)C)cc1 | ? | 18µM* | -106* | 11µM* | ?
CCc1cccc(N=c2c([N+](=O)[O-])nn(-c3ccc4c(c3)OCCO4)n2O)c1 | ? | 3% | 0 | -3% | 0%
COC(=O)C1=CN(c2ccc(C)cc2)C(N)=C(C#N)C1c1ccc(OC)cc1 (configuration not stated) | · | · | 0 | · | ·
Cc1ccc(NC(=O)CCn2c(=O)c3cccn3c3ccccc32)c(C)c1 | -6% | 3% | 0 | 34% | 3%
Fc1ccccc1Nc1nc(N2CCOCC2)nc(N2CCOCC2)n1 | -7% | 5% | -19 | 26% | 5%
O[C@H](CN1CCN(c2cccc(Cl)c2)CC1)C(c1ccccc1)c1ccccc1 | -4% | · | · | ? | ·
CC(=O)Nc1nc2ccccc2n1Cc1ccccc1Cl | 2.2µM* | 4% | -56* | 0.89µM* | ?
O=[N+]([O-])c1ccc(C2(O)CN(c3ccccc3)C3=[N+]2CCS3)cc1 (configuration not stated) | 1% | 1% | ? | 29% | 1%
SMILES | Gal4-VP16 FLuc | SW480 rereplic | IL1B secr inh | RORg inh | MCF10A rereplic
O=C(NCc1ccco1)c1ccc(Cl)c(S(=O)(=O)N2CCc3ccccc32)c1 | -29% | -8% | -51* | ? | 7%
CCOC(=O)c1c(NC(=O)COc2ccccc2OCC)sc2c1CC(C)(C)NC2(C)C | · | ? | -106* | · | ?
Cc1cccc(NC(=O)CNC(=O)COC(=O)C2CC2C)c1C (configuration not stated) | · | -2% | 17 | · | 4%
CCOC(=O)/C(=C\c1cccnc1)C(=O)c1cc(C(C)=O)c(Nc2ccccc2)s1 | 4.5µM* | 3.7µM* | -103* | 3.5µM* | 2.9µM*
CC(C)CC(NC(=O)NC(CCC(=O)O)C(=O)O)C(=O)O (configuration not stated) | 3% | · | · | 2% | ·
O=C(c1[nH]c(C(F)(F)F)nc1-c1ccccc1)N1CCc2c([nH]c3ccccc23)C1 | · | · | 56 | · | ·
O=C(Nc1ccc(Cl)cc1)Nc1cccc(C(=O)O)c1 | 1.4µM* | -7% | -6 | 3.2µM* | -3%
COc1ccc(NC(=O)C2Cc3c(-c4cccc(F)c4)ccnc3O2)cn1 (configuration not stated) | · | · | -16 | · | ·
Cc1ccc(OCCCCCCN2CCNCC2)cc1 | · | ? | -90* | · | ?
COc1ccc(C(=O)NC(=S)NNC(=O)c2ccc(NC(=O)C(C)C)cc2)cc1 | 16µM* | 14% | -4 | ? | ?
Brc1ccc(-c2cnc3n2CCCC3)cc1 | ? | 8% | -24 | ? | ?
CC1(C(=O)O)CCCN1C(=O)c1ccccc1OC(F)(F)F (configuration not stated) | · | · | 27 | · | ·
CCCS(=O)(=O)c1nnnn1-c1cccc(OC)c1 | 4.5µM* | ? | -67* | 1.8µM* | 6.5µM*
CCNCc1ccc(OCc2cccs2)c(OCC)c1 | 2% | -10% | 16 | -16% | -11%
Cc1nc2c(sc3nc(N4CCOCC4)c4c(c32)CC(C)(C)OC4)c(-c2ccccc2)c1C(=O)O | 2% | 21µM* | -10 | 33% | 2.9µM*
O=S1(=O)c2ccc(Br)cc2N2CC[C@H](C2)N1Cc1ccc(Cl)cc1 | · | 6.5µM* | 62 | · | 3.3µM*
CC(=O)c1ccc(N2CCN(S(=O)(=O)c3cc4c(cc3C)NC(=O)CO4)CC2)cc1 | ? | 0% | 1 | ? | -3%
C=CCN(C(=O)C1CSC2(C)CCC(=O)N12)c1nc(-c2ccccc2)cs1 (configuration not stated) | · | 14% | -26 | · | 28%
O=C(Nc1ccc(Cl)c(Cl)c1)C1=Cc2ccccc2OC1 | -14% | 3% | ? | 36% | 21µM*
COc1cccc(N2CCN(c3nc(-c4ccccc4C)cc(=O)[nH]3)CC2)c1 | -5% | ? | -73* | 38% | ?
CS(=O)(=O)c1nc(-c2ccc(Br)cc2)cc(-c2ccccc2)c1C#N | ? | 3.7µM* | -59* | 3.2µM* | 5.8µM*

Source: PubChem BioAssay
